Results taken from PubChem BioAssay (NCI).
This is part of a sample that, as a whole, favours compounds with a hit. Of some 79,000 tested, about 15% had one in any assay. A number with no mark means an inactive call. Calls of active or inactive are those of the source. Cut-off read from the data, not from the text of the source: active = growth inhibition above about 70%; inactive = the rest.

Experiment: NCI Yeast Anticancer Drug Screen. Data for the rad52 strain (AID 147);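 note: 0% = growth of vehicle-treated control cultures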
Settings: S. cerevisiae rad52 mutant growth inhibition, stronger effect = higher value
Method: Growth inhibition of yeast strains with defined genetic alterations is measured as a screen for potential anti-cancer activity. Selected strains with alterations in DNA damage repair or cell cycle control were exposed to compounds and growth inhibition was measured relative to vehicle treated controls. The strain used in this assay is rad52

Row | SMILES | growth inhibition (at 1.2 µM) | growth inhibition (at 3.7 µM) | growth inhibition (at 11.0 µM) | growth inhibition (at 33.0 µM) | growth inhibition (at 100.0 µM)
1 | Cc1ccc(-c2ccc(Nc3c4ccccc4nc4ccccc34)cc2)cn1 | 6% | 48% | 90% (active) | 95% (active) | 92% (active)
2 | CC(O)C(O)C(O)C(/C=N\Nc1ccccc1)=N/Nc1ccccc1 (stereo not given) | 5% | 10% | 12% | 69% | 98% (active)
3 | O=C1C=CC(=O)c2c(O)c(Nc3ccc(OC(F)(F)F)cc3)c(Cl)c(O)c21 | 9% | 12% | 17% | 32% | 81% (active)
4 | CC(CC(C)(C)[N+](C)(C)C)[N+](C)(C)C (stereo not given) | 13% | 1% | 13% | 15% | 14%
5 | Cc1cc(O)cc(O)c1N=Nc1ccc([N+](=O)[O-])cc1 | 5% | 12% | 11% | 20% | 32%
6 | CC(=O)OCCOCNC(=S)N/N=C(\C)c1cnccn1 | -27% | -41% | -19% | 20% | 77% (active)
7 | CCC/C(Cl)=N\OC(=O)Nc1cccc(C(F)(F)F)c1 | 9% | 10% | 10% | 19% | 21%
8 | O=C(O)C1CCCCC1c1c2ccc(=O)c(O)c-2oc2c(O)c(O)ccc12 (stereo not given) | -18% | -26% | -20% | 24% | 79% (active)
